{
  "source": "ChEMBL document CHEMBL3988442",
  "about": "“University of Dundee, Small-Polar-MMV Screening Library” (2021)",
  "note": "Out of some 48,000 compounds screened, about 13,000 (27%) showed an effect of 50% or more. The list shows a part of the results.",
  "data": [
    {"test_system": "Wolbachia pipientis", "assay": "Anti-Wolbachia Cell-Based Screen", "format": "functional", "design": "scale not given: in the data most compounds retested in dose-response had high values", "conditions": "5 µM", "units": {"Percent Effect": "%"}, "values": [
      {"molecule": "Cc1ccc(-c2ncc(C(=O)NCCNC(=O)C(C)C)s2)c(C)c1", "Percent Effect": -1.458},
      {"molecule": "CC(c1nc(C2CC2)no1)N1CCN(Cc2cccnc2)CC1", "note": "(stereo not given)", "Percent Effect": 9.745},
      {"molecule": "O=S(=O)(C1CC1)N1CCO[C@@H]2CN(Cc3ccco3)C[C@@H]2C1", "Percent Effect": 3.474},
      {"molecule": "Nc1ncc(-c2ccc(NC(=O)[C@@H]3CCCCN3)cc2)cn1", "Percent Effect": 109.3},
      {"molecule": "Cn1cnc(S(=O)(=O)N2CCO[C@H]3[C@H](OCC4CC4)CC[C@@H]32)c1", "Percent Effect": -0.8778},
      {"molecule": "Cc1ccc2c(c1)c(CNC(=O)C1CC(=O)N(CCN(C)C)C1)nn2C", "note": "(stereo not given)", "Percent Effect": 14.04},
      {"molecule": "CCOCCNC(=O)CCC1CCCO1", "note": "(stereo not given)", "Percent Effect": -23.31},
      {"molecule": "COc1cccc(CNCc2nc3ccccc3c(=O)[nH]2)c1", "Percent Effect": 145},
      {"molecule": "CC(C)N1CCC(C(=O)N2CCCN(c3ccccc3)CC2)CC1", "Percent Effect": 106.5},
      {"molecule": "COc1cccc(CCC2CCCN(C(=O)c3n[nH]c4c3CCC4)C2)c1", "note": "(stereo not given)", "Percent Effect": 9.398},
      {"molecule": "Cc1cc(N(Cc2cccnc2)C2CC2)n2nc(C(F)(F)F)nc2n1", "Percent Effect": 19.73},
      {"molecule": "CS(=O)(=O)Cc1ccc(Cl)c(NCc2noc(C3CC3)n2)c1", "Percent Effect": -7.665},
      {"molecule": "CC1c2ncc(Cn3cncn3)n2CCN1C(=O)C1CCOCC1", "note": "(stereo not given)", "Percent Effect": -2.006},
      {"molecule": "CCc1n[nH]c(C2CN(C(=O)Cc3cccs3)CCO2)n1", "note": "(stereo not given)", "Percent Effect": 122.2},
      {"molecule": "CCC(=O)NCC(=O)Nc1ncc(I)cc1C", "Percent Effect": -1.135},
      {"molecule": "CCc1cnc(N2CCC3(CC2)CCN(c2cnn(C)c2)C3=O)nc1", "Percent Effect": -11.71},
      {"molecule": "CC1(C)COCCN1C(=O)CCc1nc(-c2ccc(Cl)cc2)no1", "Percent Effect": -5.513},
      {"molecule": "Cc1cc(C(=O)N2CCCC(n3ccnc3)C2)c(C)n1C1CC1", "note": "(stereo not given)", "Percent Effect": 137.5},
      {"molecule": "Cc1cccc(CS(=O)(=O)NCC(O)Cc2ccccc2)c1", "note": "(stereo not given)", "Percent Effect": 2.043},
      {"molecule": "CCN(CC)C(=O)[C@@H]1C[C@@H](N)CN1C(=O)c1cc2c([nH]c1=O)CCC2", "Percent Effect": -5.971},
      {"molecule": "Cc1ccccc1C1CCCN1C(=O)CN1CC2(CCNCC2)OC1=O", "note": "(stereo not given)", "Percent Effect": -3.464},
      {"molecule": "CNC(=O)CN1CCC(NC(=O)CC(C)CCc2ccccc2)CC1", "note": "(stereo not given)", "Percent Effect": 1.042},
      {"molecule": "CCN(CC)S(=O)(=O)c1ccc2c(c1)N(Cc1ccncc1)C(=O)CS2", "Percent Effect": 122},
      {"molecule": "O=C1N(c2ccccc2)Cc2n[nH]c(=O)n21", "Percent Effect": -1.221},
      {"molecule": "CCCn1cc(Cl)c(C(=O)N2C[C@H]3C[C@H](OC)C[C@H]3C2)n1", "Percent Effect": 128.4},
      {"molecule": "Cc1ccoc1C(=O)N1CCCc2c(c(=O)n(C)n2C)C1", "Percent Effect": -8.814},
      {"molecule": "Cc1csc(NC(=O)C2(C)CCCO2)n1", "note": "(stereo not given)", "Percent Effect": -5.614},
      {"molecule": "Cc1ccc2c(c1)OCCCC2NCc1nccn1CC(C)C", "note": "(stereo not given)", "Percent Effect": -15.26},
      {"molecule": "CCc1nc(C(=O)N2CCN(CCc3ccc(OC)cc3)CC2)c[nH]1", "Percent Effect": -9.12},
      {"molecule": "N#Cc1ccc(C(=O)N2C[C@H](OCc3cccnc3)[C@H]3COC[C@H]32)cc1", "Percent Effect": 101.1}
    ]}
  ]
}
